# Screening data: PubChem BioAssay, several laboratories
# ANO1 activ – activators or potentiators of mouse TMEM16A chloride channel. Q8BHY3. B-score at 10 µM. HEK293 TMEM16A/YFP-H148Q/I152L, iodide quench fluorescence; active compounds read low. hit rate 0.3% among 340,000;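 active = fluorescence-ratio B-score plate-corrected deviation score at least 3 library SD below zero, with starting fluorescence score within 5 deviations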;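 note: channel opened by trigger with iodide after compound preincubation; score built on the fluorescence ratio of max minus min over baseline; more negative score means more quench and so TMEM16A activation or potentiation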
# RTF Ca sens act – increases calcium sensitivity of human cardiac regulated thin filaments. P19429+P45379. IANBD-labeled TnC RTF fluorescence at EC20 calcium; 0% EC20 calcium, 100% full calcium. activation, % at 7.2 µM. hit rate 0.24% among 340,000;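 active = activation above the mean over all tested compounds plus 3 SD, cut at about 30% in these data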;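 note: rise in fluorescence read as greater calcium sensitivity of cardiac thin filaments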
# CRFR2-BP antag – antagonists of CRF-binding protein/CRF-R2 receptor complex; HEK293 CRF-R2/CRF-BP, CRF-induced calcium fluorescence; inhibition, % at 11.8 µM; hit rate 0.59% among 350,000; AID 588475;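 active = inhibition of the ligand-induced calcium signal above about 50% at the single tested concentration, limit read from the data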
# CRFBP-R2 agonist – agonists of human CRF-binding protein/CRF-R2 receptor complex; HEK293 CRF-R2/CRF-BP, calcium dye fluorescence (FLIPR); percent of saturating CRF peptide response; activation, % at 13.2 µM; hit rate 0.46% among 350,000;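 active = activation of at least 50%, plus an integration ratio under a set limit after plate pattern correction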;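 note: plate controls were neutral control wells without compound for no effect and CRF at EC100 for full effect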
# ANO1 block – mouse TMEM16A channel inhibition, primary screen; AID 588511; hit rate 1.2% among 310,000; HEK293 TMEM16A/YFP iodide influx fluorescence, ionomycin; normalized B-score (activity score, 25-100; higher = stronger inhibition) at 10 µM; Q8BHY3;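 active = ratio plate-corrected score three or more library SD toward inhibition, starting fluorescence score within five deviations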;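 note: score derived from kinetic fluorescence span divided by baseline fluorescence per well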
# RTF Ca sens inh – cardiac RTF calcium desensitization; IANBD-labeled cardiac RTF, Ca2+ fluorescence; hit rate 0.12% among 340,000; P19429+P45379; AID 493244; inhibition, % at 7.15 µM;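 active = inhibition above the mean inhibition of all tested compounds plus 3 SD, cut at about 17% in these data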;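 note: assay run at fixed EC70 calcium of 1.6 mM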
# * hit, by the source's call; i = inactive; . = not tested or not shown. Most compounds without a hit are left out; they make up all but 2.4% or so of the library.
SMILES,ANO1 activ,RTF Ca sens act,CRFR2-BP antag,CRFBP-R2 agonist,ANO1 block,RTF Ca sens inh
Cc1ccc(S(=O)(=O)N(C)c2ccc(OCC(=O)Nc3nc4c(ccc5ccccc54)s3)cc2)cc1,i,-2,-10,2,i,-5
COc1ccccc1CNC(=O)CCc1nnc2ccc(NCCCN3CCCC3=O)nn12,i,5,99*,1,i,2
O=C1S/C(=C\c2ccc(N3CCOCC3)o2)C(=O)N1c1ccccc1,i,45*,-23,6,i,-18
Cc1c(C(=O)Nc2ccccc2)sc2ncn(CC(=O)N3CCCCC3)c(=O)c12,i,-3,-6,1,i,2
COc1ccc(N=Cc2sc(O)c3ccccc23)cc1,i,79*,-320,271*,i,-145
CCCOC(=O)c1ccc(Oc2c(-c3ccc(OCC)cc3O)n[nH]c2C)cc1,i,-27,-9,0,i,-4
CCOC(=O)CC(=O)CSc1n[nH]c(=O)[nH]c1=O,i,-1,-1,-1,i,1
O=c1[nH]c2ccc(Cl)cc2[nH]1,i,-2,109*,2,.,-3
O=C(COC(=O)/C=C/c1ccc(C(F)(F)F)cc1)NCc1ccco1,i,6,10,-1,i,-6
Cc1ccc(S(=O)(=O)N2CCCCC2)cc1NC(=O)COC(=O)c1ccc(O)cc1,i,1,-8,-1,i,-6
CC(C)c1ccc(C2=C(O)c3ccccc3C(=O)C2=O)cc1,i,0,14,-1,25*,7
CN(C)c1ccc(/C=C2\N=C(C(C)(C)C)OC2=O)cc1,i,30*,-31,22,i,-14
Cc1ccc(/C=C2\S/C(=N/S(=O)(=O)c3cccs3)NC2=O)cc1,i,-2,25,0,25*,-3
CCOc1ccc(/C=N/NC(=O)CN2CCCCCCC2)cc1,i,7,57*,4,i,-9
Cc1ccc(S(=O)(=O)Oc2ccc(C(c3c(C)[nH][nH]c3=O)c3c(C)[nH][nH]c3=O)cc2)cc1,i,-8,-160,126*,i,3
CCCCc1ccc(NC(=S)Nc2ccc(Cl)c(S(=O)(=O)N(C)C)c2)cc1,i,8,-72,13,100*,-9
CCN(CC)S(=O)(=O)c1ccc(C(=O)OCn2nnc3ccccc3c2=O)cc1,i,-5,14,2,25*,-2
COc1cccc(N2CCN(C(=O)c3oc4ccccc4c3NC(=O)CCc3cc(OC)no3)CC2)c1,i,-1,13,-1,i,2
N#C/C(=C\c1ccc(N2CCOCC2)o1)C(=O)NCCc1ccccc1,i,64*,-297,200*,i,-88
Nc1nc(Sc2ccc([N+](=O)[O-])c3nonc23)c2[nH]cnc2n1,-6*,-7,-47,9,.,-4
CCOP(=O)(OCC)C(Nc1cccc([N+](=O)[O-])c1)c1ccccc1 (stereo not drawn),i,-1,84*,0,i,3
CCCNS(=O)(=O)c1cccc(C(=O)NC2CCCc3ccccc32)c1 (stereo not drawn),i,-2,52*,-1,i,-7
O=C(CSc1n[nH]c(-c2ccncc2)n1)Nc1ccccc1C(F)(F)F,i,-5,-12,3,i,-17
O=C(O)c1ccccc1C1=Nc2ccc(O)cc2Oc2cc(O)ccc21,i,117*,-93,107*,i,-159
Cc1ccc(S(=O)(=O)N2[C@@H](c3cccc(Cl)c3)C(C(=O)O)=CC[C@H]2c2ccc(Cl)cc2)cc1,i,-5,20,7,100*,-9
SMILES,ANO1 activ,RTF Ca sens act,CRFR2-BP antag,CRFBP-R2 agonist,ANO1 block,RTF Ca sens inh
OCC[C@H]1C[C@@H](O)[C@H](O)[C@]2(OCCc3ccccc32)O1,i,0,2,-1,i,-11
C=CCO/N=C/C1C(=O)CC(C)(C)CC1=O,i,-4,32,-1,i,-15
O=C1S/C(=C/c2ccc(N3CCOCC3)o2)C(=O)N1Cc1c(F)cccc1Cl,i,145*,-43,84*,i,-54
O=C(c1cc(C2CC2)nc2ccc(Br)cc12)N1N=C(C(F)F)CC1(O)C(F)F (stereo not drawn),i,-1,-28,2,100*,2
Cc1cccc(Oc2ccc(NC(=O)c3ccccc3C(=O)O)cc2)c1C,i,-1,19,81*,i,3
Cc1ccc(S(=O)(=O)Oc2ccccc2-c2ccccc2)cc1,-5.4*,2,-9,13,.,-9
CCN(CC)CCOc1nc(C)nc2c1oc1ccccc12,i,5,17,-1,i,-6
Cc1oc(-c2ccccc2Cl)nc1CS(=O)(=O)CC(=O)N1CCOCC1,i,7,32,-5,i,-4
CC(=O)NC1(C(F)(F)F)NC(=O)N(c2ccc(F)cc2)C1=O (stereo not drawn),i,6,3,0,i,-8
Cc1nc(C)c(Cc2ccccc2Cl)c(=O)[nH]1,i,12,30,-1,i,-7
COc1cccc(C2=Nn3c(nnc3-c3ccccc3O)SC2)c1,i,-3,5,-1,i,2
CN(c1ccccc1)S(=O)(=O)c1ccc(-c2ccccc2)cc1,i,-4,-6,2,25*,-8
Cc1cccc(NC(=O)CN2C(=O)S/C(=C\c3ccc(-c4cccc(C(=O)O)c4C)o3)C2=O)c1,i,.,-23,6,i,.
CCOc1cc(CNS(=O)(=O)c2ccc3c(c2)CC(=O)N3C)cc(OCC)c1OCC,-5.2*,1,-2,1,i,-3
Cc1ccccc1CS(=O)(=O)c1nnc([C@H](Cc2ccccc2)NC(=O)OC(C)(C)C)o1,-5.2*,-1,14,13,i,-2
Cc1cc(Br)ccc1NC(=O)CN(C)C(=O)CN1C(=O)NC(C)(C2CC2)C1=O (stereo not drawn),i,7,-4,1,.,0
CCOc1ccc(C2C(C#N)=C(N)SC(N)=C2C#N)c(OCC)c1,i,17,8,2,i,-40
Cc1ccn2c(=O)c(NC(=O)c3ccc4c(c3)OCO4)c(C)nc2c1,.,.,-5,0,.,.
O=C(NCc1ccc(OC(F)(F)F)cc1)C1CC(c2c(Cl)cccc2Cl)=NO1 (stereo not drawn),i,-3,-4,0,i,3
COc1ccccc1CC(=O)c1ccc(OCc2ccccc2)cc1,i,-4,3,3,i,4
